High-throughput results as filed in PubChem BioAssay.
ABHD5 PLIN5 PPI: blocks binding of human ABHD5 to perilipin-5; Q00G26+Q8WTS1; Split G. princeps luciferase complementation, luminescence, 4 h; 0.78% of 360,000 active; AID 602281; inhibition, % at 4 µM;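 active means inhibition above the mean inhibition across every tested compound plus 3 SD, cut at about 22% in these data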
HIF-2a inh: HIF-2a inhibition; 786-0 RCC cells HIF-2a reporter, luciferase luminescence, overnight; inhibition, % at 18.8 µM; 0.72% of 360,000 active;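 active means inhibition of the luminescence signal of 40% or more relative to plate controls, in a single-dose primary screen at 18.75 µM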
Peg3 prom inh: reduces Peg3 promoter-driven luciferase expression in HeLa; HeLa PEG-Prom luciferase reporter, luminescence, overnight; inhibition, % at 20 µM; 1.7% of 360,000 active; AID 588405;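 active means inhibition of at least 50% at 20 µM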
Mdm2-MdmX inh: inhibitors of human Mdm2/MdmX interaction | O15151+Q00987 | SaOS-2 split-luciferase Mdm2/MdmX complementation, luminescence | inhibition, % at 8 µM | 3% of 330,000 active;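 active means inhibition of at least 50% at 8 µM in the primary screen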
KKLEB cytotox: reduces viability of KKLEB cystic fibrosis airway cells. KKLEB CF airway cells viability, ATPlite luminescence, overnight; hits give low values; cells stimulated with P. aeruginosa culture filtrate. activity change (cytotoxicity), % at 5 µM. 0.36% of 360,000 active;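 active means corrected activity change at or below -50% at 5 µM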
CF NFkB block: cystic fibrosis NF-kB activation inhibition | KKLEB NF-kB-GFP reporter, PAF-induced, GFP fluorescence overnight | inhibition, % at 5 µM | 0.86% of 360,000 active;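 active means at least 50% inhibition at 5 µM, scaled per plate between neutral and stimulator controls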;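 further: PAF is a Pseudomonas aeruginosa culture filtrate used as stimulus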
CF NFkB conf: confirmation of cystic fibrosis induced NF-kB inhibitors; shares compounds with CF NFkB block; 64% of 1,300 active; inhibition, % at 5 µM; KKLEB CF airway cells, PAF-induced NF-kB-GFP fluorescence, overnight; in the data active means inhibition above about 40%;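 further: stimulus PAF is a Pseudomonas aeruginosa filtrate and not platelet activating factor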
Each line names hits and unclear results; the compound was inactive in the other large screens (follow-up assays come after a bar, where shown). Sampled rows, rich in hits. Any-hit rate of the full collection: about 4.6%.

CCC1=NN(C(=O)C(=O)Nc2ccc(Br)cc2)C(O)(C(F)(F)F)C1 (stereo not drawn)	none
Cc1ccc([C@@H]2CC=C(C(=O)O)[C@H](c3ccc(C(C)(C)C)cc3)N2S(=O)(=O)c2ccc(C)cc2)cc1	CF NFkB block 50.7 | CF NFkB conf inactive
CC(=O)Oc1ccccc1C(=O)Oc1ccc(/C=N/n2cnnc2)cc1	CF NFkB block 72.9 | CF NFkB conf 63.8
CC(=O)N(Cc1ccco1)c1nc(C(=O)Nc2ccc(Cl)cc2)c(C)s1	none
COc1ccccc1N(C)c1cc2c(c3c1ccn3C)C1CCC2O1 (stereo not drawn)	CF NFkB block 91.7 (no result: Mdm2-MdmX inh) | CF NFkB conf inactive
C[C@@H]1C[C@H]2[C@@H]3C[C@H](F)C4=CC(=O)C=C[C@]4(C)[C@@]3(F)[C@@H](O)C[C@]2(C)[C@@]1(O)C(=O)CO	CF NFkB block 77.6 | CF NFkB conf inactive
COC(=O)c1ccc(N2CCN(C)CC2)c(NC(=O)c2cccs2)c1	none
CCCCOc1cc(NCc2ccccc2)c2ncn(C(C)C)c2c1	CF NFkB block 60.0 | CF NFkB conf inactive
CCCCNC(=O)C1(C)CCC(=O)N1C1CC1 (stereo not drawn)	none (no result: Mdm2-MdmX inh)
O=C(Cn1ncn2c(cc3ccccc32)c1=O)NCCCc1ccccc1	none
Cc1ccc(NC(=O)C2SC(=Nc3ccccc3)C(C(=O)Nc3ccc(Cl)cc3)=C2N)cc1 (stereo not drawn)	none (no result: Mdm2-MdmX inh)
Cc1c(O)ccc2c(-c3ccccc3)cc(=O)oc12	CF NFkB block 75.2 | CF NFkB conf 95.1
CC(C(=O)N1CCc2ccccc21)N1CCc2ccccc2C1 (stereo not drawn)	none
COc1ccc(-n2c(C)cc3cc(OC(C)=O)ccc32)cc1	CF NFkB block 57.2 | CF NFkB conf 57.6
CCC(CO)Oc1cc(NCc2ccc(C(C)(C)C)cc2)c2ncn(C(C)C)c2c1 (stereo not drawn)	CF NFkB block 50.8 | CF NFkB conf inactive
COc1ccc(OCCSc2ccc(S(=O)(=O)N3CCCC3)cn2)cc1	none
CNc1ccc2ncc(-c3ccc(OC)c(OC)c3)n2n1	CF NFkB block 76.4 (no result: Mdm2-MdmX inh) | CF NFkB conf 103.8
CCc1ccc(NC(=O)CSc2nc(=O)n3cc(C)ccc3n2)cc1	none
O=c1ncccn1C1OC(CO)C(O)C1O (stereo not drawn)	none (no result: Mdm2-MdmX inh)
CC(C)C1Cc2[nH]c(=S)[nH]c(=O)c2C(c2ccc(F)cc2)O1 (stereo not drawn)	none (no result: Mdm2-MdmX inh)
Cc1c(CCNC=O)cc(C)c2c3c(oc12)CCCC3	CF NFkB block 58.0 (no result: Mdm2-MdmX inh) | CF NFkB conf inactive
COc1ccc(/C(N)=N/OC(=O)c2ccc3ccccc3c2)cc1OC	none (no result: Mdm2-MdmX inh)
Cc1ccc(CNc2ncnc(N)c2[N+](=O)[O-])cc1	CF NFkB block 63.0 | CF NFkB conf 65.5
COC(CN(C(=O)CCl)C(C(=O)NC1CCCCC1)c1ccc(Cl)cc1)OC (stereo not drawn)	none
O=C(CCN1C(=O)/C(=C\c2ccccc2F)SC1=S)N1CCOCC1	none (no result: Mdm2-MdmX inh)
O=C(Nc1cccc(Cl)c1)c1cccnn1	none
COc1ccc(-c2ccc(C(=O)NCC3CCOCC3)c3occc23)c(C)c1	none (no result: Mdm2-MdmX inh)
Cc1cc(C)c(NC(=O)CN(C)C(=O)C2CC(=O)N(c3cccc4ccccc34)C2)c(C)c1 (stereo not drawn)	none
CCC(COC)Oc1cc(NCc2ccccc2)c2ncn(C(C)C)c2c1 (stereo not drawn)	CF NFkB block 65.7 | CF NFkB conf inactive
O=C(O)/C=C/c1ccc2c(-c3ccccc3)onc2c1	CF NFkB block 59.0 | CF NFkB conf 73.9
COc1ccc(/C=N/Nc2nc(-c3cccnc3)nc3ccccc23)cc1OC	CF NFkB block 64.5 | CF NFkB conf 68.2
Cc1ccc(-c2onc3ccc(C(=O)/C=C/N(C)C)cc23)cc1	CF NFkB block 67.9 | CF NFkB conf 46.8
CCC(CO)Oc1cc(NCc2ccccc2C(F)(F)F)c2ncn(C(C)C)c2c1 (stereo not drawn)	CF NFkB block 61.3 | CF NFkB conf inactive
COc1cc(CN(C)c2ccc(S(=O)(=O)N3CCCC3)cn2)ccc1OC(F)F	CF NFkB block 54.3 | CF NFkB conf 54.6
Cc1ccc(S(=O)(=O)N(C(=O)c2ccncc2)c2ccc(OC(=O)c3ccncc3)cc2)cc1	none
COc1cccc(-c2cnc3c(NC(C)=O)cc(-c4ccc(C(=O)N5CCOCC5)cc4)cn23)c1	none (no result: Mdm2-MdmX inh)
